# AmpC no deterg = AmpC beta-lactamase inhibition without detergent | 330,000 compounds, 0.52% hits | Potency, µM (series often up to 57.1 µM), inactives show at the top dose activity change, negative = inhibition, usual class: inhibitors | P00811 | AmpC nitrocefin hydrolysis, absorbance 480 nm, 0.0001% Triton;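 also: plate controls were no compound for no effect and no enzyme for full effect; nearly all actives have a fitted effect of over 20% in size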
# Target sequence (P00811 whole entry, looked up): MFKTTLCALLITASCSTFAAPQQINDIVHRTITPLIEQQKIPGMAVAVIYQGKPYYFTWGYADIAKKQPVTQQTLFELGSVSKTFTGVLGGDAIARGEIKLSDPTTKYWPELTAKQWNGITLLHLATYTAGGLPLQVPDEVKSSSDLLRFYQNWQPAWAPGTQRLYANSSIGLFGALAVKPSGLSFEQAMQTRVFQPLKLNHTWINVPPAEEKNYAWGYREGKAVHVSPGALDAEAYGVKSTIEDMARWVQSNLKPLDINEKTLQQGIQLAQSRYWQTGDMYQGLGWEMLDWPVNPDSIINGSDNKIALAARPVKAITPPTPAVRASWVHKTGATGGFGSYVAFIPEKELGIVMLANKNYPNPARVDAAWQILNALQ
#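 AmpC (5.3 nM in the dispensed reagent) in 20 mM phosphate pH 7.0 with 0.01% (detergent screen) or 0.0001% Triton X-100 was preincubated with compounds for 15 min at room temperature. Nitrocefin was then added from an 800 uM solution, and hydrolysis was followed at 480 nm.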
# AMA1 RON2 block = disrupts binding of P. falciparum AMA1 to RON2. AlphaScreen AMA1-biotinylated RON2 peptide binding. Potency, µM (titrated, usually from 58.2 µM), inactives show at the top dose activity change, negative = inhibition, most hits filed as inhibitors. 360,000 compounds, 0.2% hits;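 also: 0% = vehicle wells and -100% = peptide control; nearly all actives have a fitted effect of over 45% in size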
#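 AMA1 (3D7) with his tag at 25 nM final met compounds first, then biotinylated RON2 peptide at 25 nM; detection used donor plus acceptor beads, 10 µg/mL apiece, read by AlphaScreen after 30 min at room temperature.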
# AmpC detergent = blocks E. coli AmpC beta-lactamase in detergent assay | P00811 | AmpC hydrolysis of nitrocefin, absorbance 480 nm, 0.01% Triton | Potency, µM (series often up to 114 µM), for the others: at the top dose activity change, negative = inhibition, hits mostly inhibitors | 370,000 compounds, 0.041% hits;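 also: 0% = no-compound wells and -100% = no-enzyme wells; nearly all actives have a fitted effect of over 25% in size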
#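 AmpC (5.3 nM in the dispensed reagent) in 20 mM phosphate pH 7.0 with 0.01% (detergent screen) or 0.0001% Triton X-100 was preincubated with compounds for 15 min at room temperature. Nitrocefin was then added from an 800 uM solution, and hydrolysis was followed at 480 nm.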
# MARV entry inh = blocks Marburg virus binding to or entry into cells | 300,000 compounds, 1.8% hits | Marburg virus pseudotyped entry inhibition, cell reporter | Potency, µM (doses to about 37.8 µM), for the others: top-dose activity change, negative = inhibition, actives largely listed as inhibitors; calls by dose curve; tested in HEK293 cells
# Lassa entry inh = blocks Lassa virus binding to or entry into cells; Lassa virus pseudotype entry inhibition, cell reporter; Potency, µM (series often up to 37.9 µM), without a hit: at the highest dose activity change, negative = inhibition, most hits filed as inhibitors; 300,000 compounds, 1.2% hits; calls by dose curve; tested in HEK293 cells; also: nearly all actives have a fitted effect of over 50% in size
# Active calls of the source: *; ? = inconclusive; . = no result given; [ ] = dose if it differs, or a comment. Most compounds without a hit are left out; they make up all but 2.3% or so of the library. Unless noted, calls follow the shape of the dose curve; as a rule, active = well fitted curve in the direction sought with a large enough effect; inconclusive = small, poorly fitted or top-dose-only effect, or another doubt; inactive = no such curve, though single readings can be large; an effect the other way counts as inactive or inconclusive. Unless noted, % is scaled to controls: 0 for no effect and ±100 for the full control effect; potency is read from the fitted curve at half-maximal effect.
SMILES,AmpC no deterg,AMA1 RON2 block,AmpC detergent,MARV entry inh,Lassa entry inh
c1cc2c(cc1C1=NNC(=NC3CC3)SC1)OCCO2,-33%,76%,2%,0.33µM*,0.29µM*
O=C(CC1Oc2ccccc2NC1=O)NCCCN1CCOCC1 (configuration not stated),2.5µM*,8%,?,.,.
CCC(Sc1nc2nccnc2c(=O)n1Cc1ccc(OC)cc1)C(=O)NC1CCCCC1 (configuration not stated),.,.,14%,.,9%[46.1 µM]
Cc1cc(C)c2sc(NNC(=O)c3ccc(S(=O)(=O)N4CCc5ccccc5C4)cc3)nc2c1,3.5µM*,38%,-19%,?,12µM*
COc1cc(/C=N/NC(=O)COc2ccc(C)cc2)ccc1OC(=O)c1cccs1,-26%,-4%,-12%,10%,9.2µM*
Cc1ccc(N=Nc2ccc(O)c3ncccc23)cc1,-9%,-2%,-2%,?,?
CCOC(=O)c1c(C)[nH]c(C(=O)OCC(=O)N2c3ccccc3CC2C)c1C (configuration not stated),11%,11%,?,?,?
Cc1ccc(NC(=O)c2nnn(CC(=O)Nc3ccccc3)c2N)cc1C,-39%,0%,3%,11µM*,-17%
Cc1ccccc1NN1C(=O)C=CC1=O,0.14µM*,6%,1%,0%,5%
Cc1ccc(C)c(Cn2cnc3c(cnn3C(C)(C)C)c2=O)c1,22%,5%,?,?,6.3µM*
Cc1cccc2c1N(CCCOc1ccccc1)C(=O)C2=O,-27%,-27%,-5%,1%,1%
CC(C)N(C(=O)N1CCN(c2ccnc3cc(Cl)ccc23)CC1)C(C)C,135%,-4%,-1%,?,11µM*
O=C(CSc1nccn1Cc1ccc(F)cc1)Nc1ccc2c(c1)OCCO2,.,.,1%,.,-1%[46.1 µM]
CC(=O)C1CCC2C3CCC4=CC(=O)C=CC4(C)C3C(=O)CC12C (configuration not stated),.,24%,.,-20%[46.1 µM],1%[46.1 µM]
CCOC(=O)/C(=N/Nc1ccc(OC)cc1)N1CCCc2ccccc21,-2%,22µM*,-9%,?,-15%
COc1ccccc1NS(=O)(=O)c1cc(C(=O)N2CC(C)CC(C)C2)ccc1C (configuration not stated),60%,24%,-5%,8.2µM*,18%
COc1ccc(NC(=O)c2ccccc2OCc2ccc(F)cc2)c(OC)c1,-22%,-28%,-12%,-20%[46.1 µM],.
C=CCNc1ncnc2c1[nH]c1ccc(C)cc12,13µM*,15%,?,?,-15%
CCCC(=O)Oc1c(Sc2ccc(Cl)cc2)c(C)nn1-c1ccccc1,.,.,-3%,14%[46.1 µM],0%[46.1 µM]
Nc1c2c(nc3sc4c(c13)CCCC4)CCCCC2,4µM*,-5%,-1%,7%,?
CN(Cc1ccccc1)C(=O)Cn1c(=O)c2cccn2c2ccc(F)cc21,.,.,29%,.,10%[46.1 µM]
N#CCC(=O)c1ccccc1Oc1ccc(Cl)cc1,4µM*,18%,?,.,.
CCOc1ccc(CS[C@@H](CC(=O)O)C(=O)O)cc1,.,.,.,8%,.
COc1ccc(O[C@H]2C=C[C@@H](c3ccccc3)O[C@H]2CON=C2[C@H]3CCn4c(=O)n(-c5ccccc5)c(=O)n4[C@@H]3[C@H](O)[C@@H]3O[C@H]23)cc1,.,.,.,5%[14.2 µM],.
Cc1cccc(N2CCN(C(=O)c3ccc4c(Cl)c5c(nc4c3)CCCC5)CC2)c1C,.,.,-6%,10%[46.1 µM],29%[46.1 µM]
SMILES,AmpC no deterg,AMA1 RON2 block,AmpC detergent,MARV entry inh,Lassa entry inh
O=C(CSc1ccccc1C(=O)NCc1ccccc1)NC12CC3CC(CC(C3)C1)C2,2%,-21%,0%,?,10µM*
CCOC(=O)c1ccc(NC(=S)N(CCCN2CCCCC2)Cc2ccco2)cc1,13%,3%,-13%,13µM*,-17%
CC(=O)Nc1ccc(NC(=O)CSc2cn(CC(=O)N(C(C)C)C(C)C)c3ccccc23)cc1,.,.,4%,.,0%[46.1 µM]
O=C(NCCc1ccccc1)C1CCN(S(=O)(=O)N2CCC3(CC2)OCCO3)CC1,0.56µM*,12%,-1%,4%,-5%
CC1=CC(=O)C=CC1=Nc1ccc(N(C)C)cc1,.,4µM*,.,.,.
c1ccc2oc(-c3[nH]ncc3CN3CCSCC3)cc2c1,-8%,-4%,4%,?,-16%[46.1 µM]
O=C(c1cccs1)N1C[C@@H](n2cc(C3CC3)nn2)[C@@H](O)C[C@@H]1c1ccc(Cl)cc1,.,.,.,.,8%[46.1 µM]
CCc1nn(CC(=O)N(CC)Cc2ccccc2)c(=O)c2cc3occc3n12,.,.,30%,3%[46.1 µM],-10%[46.1 µM]
CCCOc1ccc(C(=O)C(CN2CCOCC2)c2ccccc2)cc1 (configuration not stated),107%,-1%,6%,16µM*,?
Cc1ccc(Cl)cc1N1C(=O)N(Cc2ccc(C#N)cc2)c2ccccc2S1(=O)=O,.,.,9%,.,-1%[46.1 µM]
O=C(C=Cc1ccccc1)c1cc(Br)ccc1O,.,1%,.,-2%,?
Cc1cc(C)n(-c2nc3ccccc3c(=O)n2OCC#N)n1,-6%,97%,2%,7.9µM*,?
O=C1/C(=C/c2ccccc2)CN(C(=O)CCN2CCOCC2)C/C1=C\c1ccccc1,.,-1%,.,?,1.4µM*
COc1ccc2c(c[n+](C)c3c4cc5c(cc4ccc23)OCO5)c1OC,.,.,.,7.3µM*,4.1µM*
CCOC(=O)N1C/C(=C\c2ccccc2)C(=O)/C(=C/c2ccccc2)C1,-17%,-5%,3%,.,.
Cc1ccc(NC(=S)Nc2cccnc2)c(S(=O)(=O)N2CCCCC2)c1,14µM*,51%,-14%,?,?
c1csc(CNc2ccc3c(c2)OCCO3)c1,-22%,-30%,-4%,1µM*,?
O/N=C/c1ccccc1Oc1ccc(Cl)cc1,-33%,12%,-6%,-21%,-28%
Cc1ccc(N(CC(=O)N2CCN(c3cccc(C)c3C)CC2)S(=O)(=O)c2c(C)nn(C)c2C)cc1,.,.,1%,?,?
COc1ccc(/C=C2\CCCC3C2=NN(C(=O)c2scnc2C)C3c2ccc(OC)c(OC)c2)cc1OC (configuration not stated),50%,-5%,1%,?,5.2µM*
C=CCN(c1ccccc1)S(=O)(=O)c1cccc(C(=O)N(CC)CC(=O)Nc2c(F)cccc2F)c1,36%,9%,-15%,?,18µM*
Cn1c(=N)n(CC(=O)c2ccccc2)c2ccccc21,-2%,-1%,4%,2µM*,7.1µM*

# From PubChem BioAssay
